Screens: PubChem, several laboratories
sPLA2-III inh: Blocks human group III sPLA2 activity. inhibition, % at 12.2 µM. Q9NZ20. actives 0.56% (n = 370,000). AID 743126. QFRET BODIPY PC-A2 liposome hydrolysis, fluorescence;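 active means inhibition above mean plus 3 SD of compounds lying within the high and low control bounds, cut at about 19% in these data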
KLK7 zymogen act: activates the human kallikrein-7 zymogen; actives 0.9% (n = 370,000); purified proKLK7, EDANS-DABCYL substrate fluorescence; 100% is mature enzyme control, 0% vehicle; P49862; activation, % at 7 µM;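 active means activation above the mean of all tested compounds plus 3 SD, computed per campaign excluding outliers beyond control limits, cut at about 13% in these data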
Target sequence (P49862 whole entry, looked up): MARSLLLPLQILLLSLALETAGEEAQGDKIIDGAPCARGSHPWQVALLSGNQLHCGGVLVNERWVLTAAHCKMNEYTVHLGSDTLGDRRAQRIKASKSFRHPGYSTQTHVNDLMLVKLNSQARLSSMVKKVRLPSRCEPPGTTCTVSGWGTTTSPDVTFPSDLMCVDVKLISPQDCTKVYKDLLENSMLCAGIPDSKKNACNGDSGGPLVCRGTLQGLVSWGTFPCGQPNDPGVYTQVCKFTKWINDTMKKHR
CendR NRP1 mod: alters CendR peptide binding to human NRP-1; AID 602438; actives 0.85% (n = 360,000); inhibition, % at 25 µM; FAM-RPARPAR peptide binding to NRP-1, fluorescence polarization;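 active means inhibition or corrected inhibition above about 18%, plus a signal ratio from 0.5 to 1.5, limit read from the data, passing the limit was not always enough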
ADAM17 inh: ADAM17 inhibition, QFRET primary screen; recombinant ADAM17, EDANS/DABCYL FRET peptide cleavage; AID 720648; actives 0.83% (n = 370,000); inhibition, % at 6.95 µM; P78536;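 active means inhibition above the mean of compounds lying between control limits plus 3 SD, set per campaign, cut at about 8.5% in these data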
ADAM10 inh: ADAM10 inhibition, QFRET primary screen; O14672; recombinant ADAM10, EDANS/DABCYL FRET peptide cleavage, 3 h; inhibition, % at 7 µM; actives 0.62% (n = 370,000); AID 720582;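 active means inhibition above a per-campaign cutoff equal to the mean of compounds falling between control-based bounds plus 3 SD, cut at about 20% in these data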
ADAM10 confirm: confirmation of inhibitors of human ADAM10; shares compounds with ADAM10 inh; ADAM10 QFRET peptide cleavage, EDANS fluorescence; inhibition, % at 6.95 µM; actives 1% (n = 2,100); AID 743208;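 active means inhibition above about 20% chosen separately for each screening run, limit read from the data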
ADAM17 ctr: ADAM17 inhibition, counter-screen for ADAM10 exosite hits | shares compounds with ADAM10 inh | ADAM17 QFRET peptide cleavage, EDANS fluorescence | inhibition, % at 6.95 µM | actives 0.5% (n = 2,100);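 active means mean triplicate inhibition above the solvent-only control wells' mean plus 3 SD, cut at about 12% in these data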
Hits are given with their value; 0 = inactive; - = no result given. This is a sample that favours compounds with a hit; in the whole collection about 3.4% have one here.

SMILES	sPLA2-III inh	KLK7 zymogen act	CendR NRP1 mod	ADAM17 inh	ADAM10 inh	ADAM10 confirm	ADAM17 ctr
Cn1cccc1/C=N/NC(=O)c1cc2ccccc2cc1O	0	0	0	0	22.8	0	0
COc1ccccc1CNC(=O)c1ccc(-c2ccccc2Cl)o1	0	0	0	12.4	21.4	0	0
Cc1ccc(C(=O)OCC(=O)NCCNC(=O)COC(=O)c2ccc(C)s2)s1	0	0	0	0	0	-	-
COc1ccc(CNC(=O)O[C@@H]2C[C@H]3C(=O)N(c4ccccc4)C(=O)[C@H]3[C@@]3(CN(S(=O)(=O)c4ccc(C)cc4)C[C@H]3C)[C@@H]2O)cc1OC	0	0	0	0	19.8	0	0
Cc1cc2oc(=O)cc(CN(C)Cc3ccccc3F)c2cc1Cl	0	0	0	0	0	-	-
O=C(CSCc1ccccc1Cl)NN=C1CCCCCC1	0	0	0	0	20.1	0	0
O=S1(=O)c2ccc(Br)cc2OC[C@H](Cc2ccccc2)N1Cc1cn(CCC2OCCO2)nn1	0	0	-	0	0	-	-
CC(C)(C)C1CCc2onc(C(=O)NCc3ccc(F)cc3)c2C1 (stereo not given)	0	0	0	0	21	0	0
CN1C(=O)c2cc(NS(C)(=O)=O)ccc2OC[C@H]2O[C@@H](CC(=O)NCc3ccc(-c4ccccc4)cc3)CC[C@@H]21	0	0	-	0	0	-	-
O=S(=O)(Nc1cc(C(F)(F)F)ccc1N1CCOCC1)c1ccc2ccccc2c1	0	0	0	0	23.8	0	0
Cc1ccc(S(=O)(=O)Nc2ccc(NC(=O)Nc3ccc(F)cc3F)cc2)cc1	0	0	0	0	20.3	0	0
Cc1ccc2c(CN3CCOCC3)cc(=O)oc2c1C	0	0	0	0	0	-	-
CCOc1ccc(/C=c2\sc3nc(-c4ccco4)nn3c2=O)cc1OCC	0	0	0	0	0	-	-
Cc1ccc(SCCNC(=O)c2ccc(C)c(S(=O)(=O)Nc3ccccc3C)c2)cc1	0	0	0	0	20.7	0	0
C=CCN1CCc2cc(O)c(O)cc2C(c2ccccc2)C1 (stereo not given)	0	0	0	0	21	0	0
CCOc1ccc(/C=N/NC(=O)Cc2csc(Nc3cccc(C(F)(F)F)c3)n2)c(OCC)c1	0	0	0	0	20.4	0	0
Cc1ccc(S(=O)(=O)N2CCCCC2)cc1NC(=O)COC(=O)Cc1cccc2ccccc12	0	0	0	0	20	0	0
CCc1cc2c3c(c(=O)oc2cc1OC(C)C(=O)O)CCCC3 (stereo not given)	0	0	0	0	0	-	-
CC(=O)Nc1ccc(NC(=O)COc2ccc(S(=O)(=O)N3CCCC3)cc2)cc1	0	0	0	0	0	-	-
COc1ccc(/C=N/NC(=O)Cc2csc(Nc3cccc(C(F)(F)F)c3)n2)c(OC)c1	0	0	0	0	24.9	0	0
OC(CC1CC12c1ccccc1-c1ncccc12)(c1ccccc1)c1ccccc1 (stereo not given)	0	0	0	0	23.7	0	0
O=C(O)C(Nc1nc(C(F)(F)F)nc2ccccc12)c1ccccc1 (stereo not given)	0	0	0	0	19.8	0	0
Cc1ccccc1C1NC(=O)c2ccccc2O1 (stereo not given)	0	0	0	0	0	-	-
COCCCN(C(=O)c1cc2c(s1)CCCCC2)c1c(N)n(Cc2ccccc2)c(=O)[nH]c1=O	0	0	0	0	20	0	0
S=c1[nH]nc(-c2cc(-c3ccsc3)n[nH]2)n1-c1cccc2ccccc12	0	0	0	0	23.0	0	0
SMILES	sPLA2-III inh	KLK7 zymogen act	CendR NRP1 mod	ADAM17 inh	ADAM10 inh	ADAM10 confirm	ADAM17 ctr
CCOc1cc(CNn2cn[nH]c2=S)cc(Cl)c1OCc1ccccc1F	0	0	0	12.3	24.5	0	0
CCOC(=O)[C@]12CCCC3=C1N(CCC3)C(=O)[C@@H](CC(=O)NCc1cccc3ccccc13)C2	0	0	-	0	0	-	-
CC(O)(c1cccc(F)c1)c1nc(/C=C/c2ccccc2)cs1 (stereo not given)	0	0	0	0	22	0	0
CCN(CC)CCN1C(=O)c2ccccc2NC1c1ccc(N(C)C)cc1 (stereo not given)	0	0	0	0	0	-	-
Cc1ccc(NC(=O)Nc2ccc3c(c2)[C@]2(CC(=O)N(CC(C)C)C2c2ccccc2)C(=O)N3C)cc1Cl (stereo not given in full)	0	0	-	9.5	21.7	0	0
O=C(Cc1ccccc1F)N1CCC(n2nnc3ncccc32)CC1	0	0	-	0	0	-	-
Cc1ccccc1NC(=O)CC1SC(=O)N(c2ccccc2)C1=O (stereo not given)	0	0	0	0	0	-	-
CC(NCc1ccco1)C(=O)N1CCCC1 (stereo not given)	0	0	-	0	0	-	-
COc1cccc(NC(=O)[C@@H](NC(=O)N2CCn3c2nc2ccccc23)C(C)C)c1	0	0	0	0	20.6	0	0
Cc1nn(C)cc1CNC(=O)Nc1ccc(Br)cc1Cl	0	0	0	0	85.3	0	0
O=C(CSc1nc2ccccc2[nH]1)Nc1ccccc1F	0	0	0	0	0	-	-
NC(=O)c1c(N)[nH]c(C(=O)c2ccccc2)c1-c1ccccn1	0	-	-	0	0	-	-
CC(=O)O[C@H]1[C@H](OC(C)=O)C[C@]2(OC(C)=O)C[C@H]1OC2=O	0	-	-	0	0	-	-
COc1ccc([C@@H]2[C@@H]3C(=O)N(C(C)(C)C)C(=O)[C@@H]3[C@]3(Cc4ccc(Cl)cc4)C(=O)N(c4ccc(OC)cc4)C(=O)N23)cc1	0	0	0	0	20.8	0	0
CC(O)(c1ccccc1)c1nc(-c2csc3ccccc23)cs1 (stereo not given)	0	0	0	0	21	0	0
C=CCC[C@H](Cc1ccc(F)cc1)C(=O)OC[C@H](Cc1c[nH]c2ccccc12)NC(=O)[C@H](CC=C)CC(=O)N[C@H](CO)Cc1ccccc1	0	0	0	0	20.9	0	0
COc1ccc(OC)c(S(=O)(=O)NCC2CCN(C(=O)C(=O)c3cccs3)CC2)c1	0	0	-	0	0	-	-
O=C(Oc1cccc2c(O)cccc12)c1ccccc1	0	0	0	0	23.3	0	0
O=C(O)C(=Cc1ccc([N+](=O)[O-])cc1)c1ccccc1	0	0	-	0	0	-	-
Cc1cn2nc(N)c3ccccc3c2n1	0	0	0	0	0	-	-
